Assay outcomes (PubChem BioAssay)
Compounds with a hit are over-represented: about 19% of the library has one in this group of screens.
HT1080NT lethal = qHTS for induction of synthetic lethality in tumor cells producing 2HG: qHTS for the HT-1080-NT fibrosarcoma cell line. HT-1080-NT fibrosarcoma viability, CellTiter-Glo ATP luminescence, 48 h. Potency, µM (titrated, usually from 46.1 µM), inactives show at the top dose activity, negative = less viability, hits mostly cytotoxic. 1.6% of 360,000 active. AID 686970, 2013;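 also: NT is the 2HG producing partner of a matched IDH1 knockdown line; 0% = DMSO-treated cells and -100% = media-only wells without cells; nearly all actives have a fitted effect of over 55% in size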
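Compounds were tested in concentration-response format on HT-1080-NT cells for 48 hours at 37 degrees C. Cell viability came from CellTiter-Glo luminescence; curves were classified by r2, response magnitude and activity.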
HT1080 IDH1KD tx = qHTS for induction of synthetic lethality in tumor cells producing 2HG: qHTS for the HT-1080-IDH1KD cell line | Potency, µM (series often up to 46.1 µM), inactives show at the top dose activity, negative = toxicity, actives largely listed as cytotoxic | AID 686971, 2013 | 2% of 360,000 active | HT-1080 IDH1 knockdown viability, ATP luminescence, 48 h;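 also: 0% = DMSO wells and -100% = cell-free medium wells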
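Knockdown cells (IDH1KD HT-1080) received compounds 2 h after plating at 750 cells/well and were kept 48 h at 37 °C in 5% FBS RPMI. A CellTiter-Glo luminescence read gave % activity for curve fitting.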
DT40 TDP1 CPT = qHTS for Inhibitors of human tyrosyl-DNA phosphodiesterase 1 (TDP1): qHTS in cells in presence of CPT. Potency, µM (top dose mostly 46.2 µM), inactives show top-dose activity change, negative = growth inhibition, actives largely listed as inhibitors. chicken DT40 Tdp1-/-;hTDP1 cells + 20 nM CPT, ATP luminescence, 48 h. 12% of 420,000 active; also: nearly all actives have a fitted effect of over 55% in size
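Chicken DT40 Tdp1-/- cells stably complemented with human TDP1 were seeded at 400 cells/well in medium containing 20 nM camptothecin, exposed to pin-transferred compounds, and grown at 37 °C for at least 48 hr. Viability was read as ATP luminescence.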
TDP1 cell noCPT = qHTS for Inhibitors of human tyrosyl-DNA phosphodiesterase 1 (TDP1): qHTS in cells in absence of CPT; AID 686978, 2013; DT40 Tdp1-/- hTDP1 cells, no CPT, ATP luminescence, 48 h; Potency, µM (series often up to 46.2 µM), for inactives: at the highest dose activity change, negative = growth inhibition, hits mostly inhibitors; 15% of 420,000 active; also: nearly all actives have a fitted effect of over 55% in size
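DT40 Tdp1-/-;hTDP1 cells, no CPT (DMSO vehicle only), 400 cells/well; compounds pin-transferred; ≥48 hr, 37 °C; CellTiter-Glo 30 min RT dark, luminescence read.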
KB-3-1 cytotox = qHTS assay for MDR1-selective chemotherapeutics: Primary screen using the parental adenocarcinoma cell KB-3-1. KB-3-1 viability, CellTiter-Glo ATP luminescence, 72 h. Potency, µM (doses to about 46.1 µM), hits mostly cytotoxic. 1.4% of 400,000 active. AID 1347075, 2019; also: nearly all actives have a fitted effect of over 60% in size
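Luminescent ATP read-out (CellTiter-Glo) measures survival of drug-naive KB-3-1 cells after 72 h compound exposure at 37 °C. Titration series was screened from lowest to highest concentration, with DMSO vehicle plates as background controls.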
KB-V1 cytotox = qHTS assay for MDR1-selective chemotherapeutics: Primary screen using the drug-selected MDR subline cells KB-V1; 3.4% of 400,000 active; KB-V1 MDR cells viability, CellTiter-Glo, 72 h; Potency, µM (series often up to 46.1 µM), hits mostly cytotoxic; also: nearly all actives have a fitted effect of over 60% in size
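KB-V1, DMEM (no phenol red) + 10% FBS; cpd pin-transferred, titration series; 72 h, 37 degrees C; CellTiter-Glo, luminescence. Data normalized, curve-fit.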
Starred values were filed as active, the others as inactive; i = inactive; ? = inconclusive; . = not tested or not shown. Calls follow the shape of the dose curve; as a rule, active = well fitted curve in the direction sought with a large enough effect; inconclusive = small, poorly fitted or top-dose-only effect, or another doubt; inactive = no such curve, though single readings can be large; an effect the other way counts as inactive or inconclusive. Unless noted, % is scaled to controls: 0 for no effect and ±100 for the full control effect; potency is read from the fitted curve at half-maximal effect.

SMILES	HT1080NT lethal	HT1080 IDH1KD tx	DT40 TDP1 CPT	TDP1 cell noCPT	KB-3-1 cytotox	KB-V1 cytotox
COCCNc1nc(-c2ccccc2CN(C)C)nc2ccccc12	.	.	?	12µM*	.	.
Cc1cc(C)c2c(=O)n(CC(=O)N3CCC(N4CCCCC4)CC3)sc2n1	9%	1%	15µM*	15µM*	i	i
COc1cccc(N2CCN(C(=O)c3cccc(NC(=O)c4nsc5ccccc45)c3)CC2)c1	.	.	?	21µM*	i	i
COc1ccc(Cl)cc1N(CC(=O)Nc1ccccc1C(=O)N1CCOCC1)S(C)(=O)=O	7%	7%	18%	3%	.	.
COc1cc(/C=N/N2CCOCC2)ccc1OCc1ccc(Cl)cc1	1%	-2%	-2%	?	i	i
CC1=C(C(=O)N(C)C)CC(CC(=O)NCc2cccc3ccccc23)C(=O)N1Cc1ccc(C(C)(C)C)cc1 (configuration not stated)	?	?	-11%	?	i	i
COc1ccc(Cn2c(=O)c3[nH]cnc3n(-c3ccc(C)cc3)c2=O)cc1	-15%	-15%	?	?	i	i
CCc1ccc(NC(=O)CSc2nc3ccccc3c(=O)n2CCCC(=O)NCCCN2CCOCC2)cc1	?	18µM*	-2%	?	i	i
CC(=O)Nc1cccc2c1C(=O)N(c1ccc(OC(C)=O)cc1)C2=O	21%	12%	2%	-12%	i	i
CC(Sc1nc(N)cc(=O)[nH]1)C(=O)Nc1sc2c(c1C#N)CCCC2 (configuration not stated)	-24%	?	2.3µM*	2.3µM*	?	?
O=C(Nc1ccc(S(=O)(=O)N2CCCC2)cc1)Nc1ccc(F)cc1F	-2%	-25%	?	29µM*	i	i
CCn1c(C)c(C)c2cc(C(=O)NCCCN3CCCC3)ccc21	0%	3%	-15%	12%	i	i
O=[N+]([O-])c1cccc(COc2ccccc2CO)c1	7%	11%	-20%	?	i	i
Cn1c(N/N=C/c2c[nH]c3ccccc23)nc2ccccc21	?	?	?	?	?	i
COc1ccc(-c2noc(COc3cc(C)ccc3C)n2)cc1OC	.	.	?	?	i	i
CC1=C(C(=O)OCC2CCCCC2)C(c2cccc(Cl)c2Cl)CC(=O)N1 (configuration not stated)	.	.	-4%	1%	i	i
CCCN(CC1CC1)C(=S)Nc1ccc(Oc2ccccc2)cc1	-16%	-7%	?	16µM*	?	?
COc1ccccc1NC(=O)c1ccc(NC(=O)c2cc3c(s2)CCC3)cc1	-16%	-20%	?	16µM*	i	?
CC1(C(=O)Nc2nccs2)CCN1C(=O)CC(c1ccccc1)c1ccccc1 (configuration not stated)	6%	4%	16µM*	21µM*	i	?
O=[N+]([O-])c1ccc(N2CCN(Cc3cccc([N+](=O)[O-])c3)CC2)cc1	?	?	?	4.1µM*	i	i
COc1ccccc1CCNS(=O)(=O)CCNC(=O)c1ccccc1	5%	4%	-7%	-29%	i	16µM*
